Sampled rows, rich in hits. Any-hit rate of the full collection: about 6.1%.
HepG2 viability – counter-screen for TGF-b inhibitors: cytotoxicity in HepG2 cells; HepG2 CAGA-GFP viability, ATP luminescence, 18 h; Potency, µM (series often up to 46.1 µM), inactives show at the top dose activity change, negative = cytotoxicity, most hits filed as cytotoxic; 0.76% of 410,000 active; AID 588856
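HepG2 CAGA-GFP cells (1000/well, DMEM with 1% FBS) received compound, then TGF-beta at 500 pg/mL final, and were incubated 18 hours at 37 degrees C. Viability was read by CellTiter-Glo luminescence. Media-only wells were set as complete cell-killing and DMSO as no toxicity.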
Gal4-VP16 FLuc – Gal4-VP16 reporter inhibition counter-screen. Drosophila S2 Gal4-VP16 UAS-luciferase, luminescence, 20 h. Potency, µM (titrated, usually from 53.6 µM), inactives show top-dose activity, negative = inhibition, hits mostly inhibitors. 3.5% of 310,000 active. AID 2546;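 note: Gal4-VP16 expression switched on by copper sulfate through the metallothionein promoter; % is set by controls: 0 for no effect and ±100 for the full control effect; nearly all actives have a fitted effect of over 50% in size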
TGFb inhibitor – TGF-b pathway inhibition; Potency, µM (top dose mostly 46.1 µM), for the others: at the top dose activity, negative = inhibition, actives largely listed as inhibitors; 1.2% of 410,000 active; HepG2 CAGA-GFP TGF-b/SMAD3 reporter, GFP fluorescence, 18 h; TGF-beta stimulated, 500 pg/mL final; AID 588855; note: % is set by controls: 0 for no effect and ±100 for the full control effect; nearly all actives have a fitted effect of over 65% in size
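Cell-based qHTS in HEPG2 carrying a CAGA-GFP Smad reporter; compounds added before 500 pg/mL final TGF-beta, 18 h incubation at 37 degrees C, GFP fluorescence quantified per cell by imaging cytometry.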
RORgamma inh – ROR gamma (mouse) transcription inhibition; P51450; Drosophila S2 Gal4-RORgamma UAS-luciferase reporter, 20 h; Potency, µM (series often up to 53.6 µM), for the others: top-dose activity change, negative = inhibition, actives largely listed as inhibitors; 5.4% of 310,000 active; note: % is set by controls: 0 for no effect and ±100 for the full control effect; nearly all actives have a fitted effect of over 60% in size
Target sequence (P51450 whole entry, looked up, the tested form may be a part): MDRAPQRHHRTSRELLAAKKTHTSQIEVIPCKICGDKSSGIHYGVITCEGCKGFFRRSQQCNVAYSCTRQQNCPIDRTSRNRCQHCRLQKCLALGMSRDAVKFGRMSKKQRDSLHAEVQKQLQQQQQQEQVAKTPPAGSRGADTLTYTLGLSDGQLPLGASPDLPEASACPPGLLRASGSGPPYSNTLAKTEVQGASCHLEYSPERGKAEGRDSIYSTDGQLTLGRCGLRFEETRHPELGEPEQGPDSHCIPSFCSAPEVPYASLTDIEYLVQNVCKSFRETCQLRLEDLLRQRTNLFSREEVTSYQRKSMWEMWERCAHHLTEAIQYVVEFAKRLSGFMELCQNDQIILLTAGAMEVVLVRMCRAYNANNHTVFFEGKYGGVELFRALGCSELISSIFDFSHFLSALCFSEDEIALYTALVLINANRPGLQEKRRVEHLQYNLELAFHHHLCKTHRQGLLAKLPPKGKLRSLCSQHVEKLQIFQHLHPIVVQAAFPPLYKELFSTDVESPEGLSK
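Using a luciferase readout, inhibitors were identified by reduced reporter activity in Drosophila cells coexpressing a copper-inducible Gal4–ROR gamma fusion and UAS-driven Photinus luciferase, incubated 20 hr after 700 uM copper sulfate.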
S2 tox – cell viability loss in ATXN counter-screen; 0.49% of 400,000 active; AID 651635; S2 cells (HEK-293 line with an ATXN2-luciferase reporter) viability, CellTiter-Fluor protease fluorescence, 24 h; Potency, µM (highest dose often 56.7 µM), usual class: cytotoxic; note: nearly all actives have a fitted effect of over 40% in size
ATXN2 expr inh – reduces ATXN2 reporter expression in HEK-293 cells | Potency, µM (doses to about 57 µM), for the others: at the highest dose activity change, negative = inhibition, usual class: inhibitors | HEK-293 ATXN2-luciferase reporter, luminescence, 24 h | 0.72% of 360,000 active; note: % is set by controls: 0 for no effect and ±100 for the full control effect; nearly all actives have a fitted effect of over 55% in size
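ATXN2-luciferase reporter cells (luciferase flanked by upstream and downstream ATXN2 gene portions) were treated 24 h at 37 °C with compounds at up to 57 uM. SteadyGlo luminescence gave expression; GF-AFC fluorescence gave viability.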
* marks the source's active call; other numbers are inactive results; i = inactive; ? = inconclusive; . = no result shown; [ ] = remark or other dose. Calls come from the whole dose curve; as a rule, active = well fitted curve in the direction sought with a large enough effect; inconclusive = small, poorly fitted or top-dose-only effect, or another doubt; inactive = no such curve, though single readings can be large; an effect the other way counts as inactive or inconclusive. Potency is the fitted concentration of half-maximal effect.

SMILES | HepG2 viability | Gal4-VP16 FLuc | TGFb inhibitor | RORgamma inh | S2 tox | ATXN2 expr inh
CCCCNC(=S)NNC(=O)c1nn(C)cc1Cl | -0.4% | -29.9% | 9.0% | 14.1µM* | i | -11.6%
Cc1ncc2c(c1CNC(=O)/C=C/c1cccs1)CCN(C(=O)C1CCCO1)C2 (centres undefined) | . | . | . | . | i | .
C=CCNC(=S)NN=C1CCC(c2ccccc2)CC1 (centres undefined) | 5.9% | 20µM* | 22.4% | 12.6µM* | i | -6.2%
CC(C)NC(=O)c1ccc2c(=O)n(C3CCCC3)c(=S)[nH]c2c1 | -5.1% | ? | 0.6% | 0.1µM* | i | -2.9%
CC(=O)Nc1cc(C(=O)N2CCN(c3ccccc3)CC2C)cc2ncn(CCc3ccccn3)c12 (centres undefined) | . | . | . | . | i | .
COc1cc(CN2CCCC(n3cc(C(=O)N4CCCCC4)nn3)C2)cc(OC)c1 (centres undefined) | . | . | . | . | i | .
Fc1ccc(Br)cc1C1C=C(c2ccc(Br)cc2)Nc2nnnn21 (centres undefined) | -13.9% | . | 18.1% | . | . | -11.6%
CN1CCN(C(=O)C(=O)Nc2c3c(nn2-c2ccc(Cl)cc2)CSC3)CC1 | 1.9% | . | -7.1% | . | i | 4.4%
CC1CCCC(NC(=S)Nc2cccc(S(=O)(=O)N(C)C)c2)C1C (centres undefined) | -19.8% | ? | ? | 12.6µM* | i | -6.3%
CC(C)(C)NCC(O)CON=C1c2ccccc2-c2ccccc21 (centres undefined) | 11.2µM* | 2.8% | ? | -22.1% | . | -36.0%
COC(=O)c1scc(-c2ccc(C)cc2)c1S(=O)(=O)N1CCN(c2ccc(C)cc2C)CC1 | -14.1% | . | -9.0% | . | i | -8.4%
COc1ccc(NC(=O)c2c(C)oc3ccc(O)c(CN4CCC(C)CC4)c23)cc1Cl | 10µM* | . | 12.6µM* | . | 14.1µM* | -19.4%
COc1ccc2nc(/N=C\N(C)C)sc2c1 | -28.4% | -5.7% | 3.1% | -3.7% | i | 18.0%
COc1ccc(/C=N/NC(=S)NCC2CCCO2)cc1 (centres undefined) | 2.9% | 11.2µM* | -1.5% | 2.82µM* | i | 8.3%
Cc1cc(Cl)ccc1OCCSc1nnc(-c2cccs2)o1 | 0.6% | . | ? | . | i | -8.1%
COc1ccc2oc(=O)c(C(=O)Nc3ccccc3C)cc2c1 | -25.9% | ? | 139.1% | 0.891µM* | i | .
O=C(Nc1ccc(NC(=O)c2ccco2)nc1)c1ccccn1 | -22.7% | 1.78µM* | -1.0% | ? | i | -35.4%
O=C(/C=C/c1ccc(F)cc1)NC(=S)N1CCCCC1c1cccnc1 (centres undefined) | 3.5% | ? | -9.2% | 5.01µM* | i | 30.4%
CCNC(=S)NNC(=O)CCn1cc(C)cn1 | 8.0% | ? | -4.2% | 6.31µM* | i | -4.1%
C[C@@H]1CN(Cc2ccc3c(c2)CN(Cc2cccn2-c2ccc(Cl)cn2)CCO3)C[C@H](C)O1 | . | . | . | . | i | .
S=C(NCc1ccccc1)NCc1ccccc1 | -1.1% | -8.3% | 1.1% | ? | i | 1.0%
C[N+](C)(CCOc1ccccc1)Cc1cccs1 | . | . | . | . | i | 0.9%
Cn1c(/C(C#N)=C(\O)c2ccc(Cl)s2)nc2ccccc21 | -5.8% | 4.47µM* | -3.8% | 2µM* | i | .
CCOC(=O)c1c(NC(=O)c2cccc(N3C(=O)CCC3=O)c2)sc(C)c1C | -10.4% | 9.6% | -1.1% | ? | i | -6.0%
CC1CCCCN1S(=O)(=O)c1ccc(C(=O)Nc2nnc(C3CC3)o2)cc1 (centres undefined) | -35.8% | 0.316µM* | -10.5% | 0.126µM* | i | -37.0%
SMILES | HepG2 viability | Gal4-VP16 FLuc | TGFb inhibitor | RORgamma inh | S2 tox | ATXN2 expr inh
COc1ccc(OC)c(-c2cc(Cl)c3c(c2)CC(CNC(=O)c2coc4c2C(=O)CCC4)O3)c1 (centres undefined) | . | . | . | . | i | .
CC(C)c1ccccc1OCCNC(=S)NC(=O)c1cccnc1 | -5.6% | ? | 0.2% | 3.55µM* | i | 2.5%
O=C(COCc1cc(-c2ccc3c(c2)OCO3)on1)NCc1ccccc1Cl | -22.3% | . | -10.0% | . | . | .
O=C(Nc1cc2c(cc1C(=O)c1ccccc1Cl)OCCO2)c1ccccc1 | -38.3% | . | -11.3% | . | . | .
CCOc1ccc2c(c1)n([O-])c1c([n+]2=O)CCCC1 | -0.4% | ? | -2.7% | 12.6µM* | i | 11.6%
CCCCCC(=O)/C=C/[C@@H]1[C@@H](C/C=C\CCCC(=O)O)[C@@H](O)C[C@H]1O | . | -2.0% | . | 6.7% | . | .
C(=N\N=C\c1cccs1)/c1cccs1 | 8.0% | 20.5% | -3.6% | 10.0% | ? | 33.8%
O=c1[nH]c(C2CCN(S(=O)(=O)c3ccccc3F)CC2)nc2c1nnn2Cc1ccc2c(c1)OCCO2 | -7.9% | 3.0% | 6.5% | 24.2% | ? | .
CC(C)(C)OC(=O)CNC(=O)c1nc[nH]c1C(=O)N1CCN(c2ccccc2)CC1 | -2.3% | -24.4% | 8.9% | 12.6µM* | i | 4.5%
COc1ccccc1/C=N/NC(=O)c1ccc(-c2ccccc2)cc1 | -8.9% | ? | -8.0% | 11.2µM* | i | -28.9%
CN(C(=O)CCc1nc(-c2ccccc2F)no1)c1ccc(Cl)cc1 | -15.5% | . | -6.6% | . | i | 1.6%
O=S(=O)(Nc1cccc(-c2nc3cccnc3s2)c1)c1ccc2c(c1)CCCC2 | 10µM* | -20.1% | 12.6µM* | ? | . | -6.5%
CN(C(=O)CSc1nc2ccccc2[nH]1)c1ccc(F)cc1 | 0.4% | . | ? | . | i | 29.6%
COc1ccccc1NC(=O)C1=C(C)Nc2nc(SCc3ccccc3Cl)nn2C1c1cccnc1 (centres undefined) | 2.6% | . | 2.9% | . | i | 1.2%
O=C(Cn1cc(S(=O)(=O)Cc2ccc(F)cc2)c2ccccc21)NCc1ccccc1 | -22.5% | . | 0.0% | . | . | .
CCC(C)(C)C1CCC(=NNC(=S)Nc2cccnc2)CC1 (centres undefined) | -18.5% | 15.8% | -2.3% | ? | i | -2.1%[11.3 µM]
O=C(c1ccc(Cl)cc1)N1CCC(c2nc3ccccc3o2)CC1 | -24.1% | . | 0.0% | . | . | .
